Data: PubChem BioAssay AID1733 (National Center for Advancing Translational Sciences (NCATS), 2009)
Records with an inconclusive call do not appear. Unmarked numbers belong to inactive results. Calls of active or inactive are those of the source. Calls follow the shape of the dose curve; as a rule, active = well fitted inhibition curve with a large enough effect; inconclusive = small, poorly fitted or top-dose-only effect; inactive = flat fitted curve, though single readings scatter.

target: Luciferin 4-monooxygenase (Photinus pyralis) (UniProt P08659); assay: Counterscreen Assay for Enhancers of SMN2 Splice Variant Expression: Interaction with Luciferase Reporter; conditions: purified firefly luciferase, luminescence, 5 min; series mostly up to 51 µM
Description: NIH Chemical Genomics Center [NCGC] NIH Molecular Libraries Probe Production centers Network [MLPCN] MLPCN Grant: R03 MH084179-01 Assay Submitter (PI): Elliot Androphy NCGC Assay Overview: Spinal muscular atrophy (SMA) is caused by insufficient levels of the survival motor neuron protein SMN. The SMN locus on chromosome 5q13 contains two inverted copies of SMN called SMN1 and SMN2 which are 99% identical at the amino acid level. SMN1 is a fully functional protein and SMN2 skips exon 7 90% of the time. Skipping of exon 7 produces non-functional protein product. 10% of the SMN2 protein includes exon 7 and is fully functional. In the SMA disease state, mutations in the SMN1 locus are the cause of the disease state. Because only 10% of SMN2 is of the fully functional form, it is not sufficient to overcome the deficiency produced by the loss of the SMN1 product. A therapy that either increases the amount of SMN2 product made increases the inclusion of exon 7 has been proposed for the treatment of SMA. We have designed an assay to identify small molecules that can increase the amount of functional SMN2 product by appending a luciferase reporter gene after the native SMN2 gene, such that inclusion of exon 7 in the expressed product places the luciferase sequence in frame, thus generating functional luciferase enzyme. One potential source of false positives in the primary screening assay is stabilization of the reporter luciferase via direct binding. […]
NCGC Assay Protocol Summary: The primary screen utilizes a luciferase reporter gene assay, combining the promoter and splicing based cassettes in tandem with the major portion of the native SMN1 cDNA, and then transfected into HEK293 cells. […] Sequence, Parameter, Value, Description (1) Reagent, 2.5 uL, Enzyme in buffer (note A) (2) Compound, 23 nL, From stock solutions (3) Time, 5 minutes, Room temp (4) Reagent#2.5 ul, Luciferase detection reagent (note B) (5) Detector, 1 sec integrate, Luminescent read on Viewlux (note C) Sigma enzyme (1 mg) considered to be MW 61,000 diluted in 357 ul assay buffer to 50 uM stock. […]

Sequence of Luciferin 4-monooxygenase (Photinus pyralis) (P08659 whole entry, looked up, canonical isoform): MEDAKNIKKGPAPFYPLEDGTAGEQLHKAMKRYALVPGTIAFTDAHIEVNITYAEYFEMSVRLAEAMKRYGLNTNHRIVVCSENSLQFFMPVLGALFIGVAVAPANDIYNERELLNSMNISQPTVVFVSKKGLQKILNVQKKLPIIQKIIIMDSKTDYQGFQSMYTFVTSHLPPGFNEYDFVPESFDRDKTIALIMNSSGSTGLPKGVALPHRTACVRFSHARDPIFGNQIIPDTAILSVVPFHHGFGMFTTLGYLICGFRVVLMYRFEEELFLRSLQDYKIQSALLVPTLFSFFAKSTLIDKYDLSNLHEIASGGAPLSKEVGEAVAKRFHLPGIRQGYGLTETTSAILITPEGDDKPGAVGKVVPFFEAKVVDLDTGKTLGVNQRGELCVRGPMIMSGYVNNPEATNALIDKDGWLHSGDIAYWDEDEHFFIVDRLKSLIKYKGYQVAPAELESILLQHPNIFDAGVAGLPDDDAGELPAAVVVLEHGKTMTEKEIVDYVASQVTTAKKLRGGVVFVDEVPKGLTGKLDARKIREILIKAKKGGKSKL

| Structure (SMILES) | Potency | activity change, negative = inhibition |
| --- | --- | --- |
| CC[C@]1(O)CC(O[C@@H]2CC(N(C)C)C(O)C(C)O2)c2c(cc3c(c2O)C(=O)c2c(O)cccc2C3=O)C1C(=O)OC (stereo partly drawn) | inactive | – |
| C[C@@H]1O[C@@H](O[C@H]2C[C@@H](O)[C@]3(CO)[C@H]4[C@H](O)C[C@]5(C)[C@@H](C6COC(=O)C6)CC[C@]5(O)[C@@H]4CC[C@]3(O)C2)[C@H](O)[C@H](O)[C@H]1O (stereo partly drawn) | – | 13.4% [at 48.7 pM] |
| O=C(C1CCN(c2nc3ccc(Br)cc3s2)CC1)N1CCC2(CC1)OCCO2 | 7.08 µM (active) | – |
